Screening data as filed in PubChem BioAssay.
PNC inhibitor – blocks assembly of the perinucleolar compartment | PC3M PTB-GFP, PNC prevalence imaging, 16 h; hits give low values | activity change (PNC), negative = inhibition, % at 10 µM | 3.1% of 140,000 active;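 active means readout at or below -70, meaning at least 70% loss of cells showing the perinucleolar compartment, a nuclear body marking cancer cells; inconclusive means readout between -30 and a set limit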;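 further: plate controls were DMSO wells for no effect and camptothecin positive control wells for full effect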
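Compounds are pinned in duplicate onto adhered PC3M cells stably expressing GFP-tagged PTB and incubated 16 h at 37 C. Cells are then fixed, nuclei stained with Hoechst, and PNC-positive cells counted.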
ALDH1A1 inh – blocks purified human ALDH1A1 activity; 7.3% of 220,000 active; Purified ALDH1A1, NADH fluorescence, propionaldehyde substrate; P00352; AID 1030; Potency, µM (series often up to 75.3 µM), without a hit: top-dose activity, negative = inhibition, hits mostly inhibitors;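 further: potency means the concentration at half of the fitted maximal effect; plate controls were no enzyme wells and a reference inhibitor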
Target sequence (P00352 whole entry, looked up): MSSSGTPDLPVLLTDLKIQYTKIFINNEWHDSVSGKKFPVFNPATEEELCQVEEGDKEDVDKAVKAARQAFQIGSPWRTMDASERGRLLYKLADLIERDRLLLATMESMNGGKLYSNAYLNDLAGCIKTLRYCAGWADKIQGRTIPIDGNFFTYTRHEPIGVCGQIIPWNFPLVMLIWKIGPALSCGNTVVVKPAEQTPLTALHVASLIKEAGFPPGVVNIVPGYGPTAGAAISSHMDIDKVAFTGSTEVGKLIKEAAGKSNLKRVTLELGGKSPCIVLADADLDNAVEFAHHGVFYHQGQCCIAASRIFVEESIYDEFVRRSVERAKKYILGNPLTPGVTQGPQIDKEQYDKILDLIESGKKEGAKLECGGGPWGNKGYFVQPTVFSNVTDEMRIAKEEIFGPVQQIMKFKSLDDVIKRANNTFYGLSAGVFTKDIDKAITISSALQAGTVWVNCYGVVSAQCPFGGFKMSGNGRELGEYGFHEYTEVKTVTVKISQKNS
12-hLO inh – 12-hLO (ALOX12) enzyme inhibition | purified 12-hLO, xylenol orange hydroperoxide absorbance | Potency, µM (series often up to 57.1 µM), for inactives: at the top dose activity change, negative = inhibition, hits mostly inhibitors | 0.12% of 150,000 active | P18054; active means well fitted inhibition curve with a large enough effect; inconclusive means small, poorly fitted or top-dose-only effect; further: potency means the concentration at half of the fitted maximal effect; nearly all actives have a fitted effect of over 55% in size
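Hydroperoxide formation by human 12-lipoxygenase from 40 uM arachidonic acid was followed colorimetrically via ferric-xylenol orange complex, using the 573/405 nm absorbance ratio. Enzyme concentration was 150 nM, with 30 min reaction at room temperature.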
Lamin A splicing – changes lamin A minigene splicing in HeLa cells; HeLa LMNA splicing GFP/RFP minigene ratio, 48 h; Potency, µM (top dose mostly 46.1 µM), without a hit: top-dose ratio change, negative = inhibition, hits mostly inhibitors; 0.01% of 200,000 active; active means well fitted inhibition curve with a large enough effect in the signal ratio, with a control signal flat, not every such curve was filed as active; inconclusive means small, poorly fitted or top-dose-only effect, or effect the other way, or a change in a side signal; the % refers to the signal ratio; further: potency means the concentration at half of the fitted maximal effect
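S3 HeLa stable clones carrying a lamin A-EGFP splicing minigene plus DsRed2 were seeded at 600 cells/well in Opti-MEM with 2% FBS, pin-dosed and incubated 48 h at 37°C. Acumen cytometry (488 nm) gave the GFP/RFP total-intensity ratio.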
HPGD block – blocks human HPGD enzyme activity | P15428 | purified HPGD, NADH fluorescence kinetic, PGE2 substrate | Potency, µM, inactives show at the highest dose activity change, negative = inhibition, usual class: inhibitors | 4.3% of 150,000 active | AID 894; further: potency means the concentration at half of the fitted maximal effect
Target sequence (P15428 whole entry, looked up): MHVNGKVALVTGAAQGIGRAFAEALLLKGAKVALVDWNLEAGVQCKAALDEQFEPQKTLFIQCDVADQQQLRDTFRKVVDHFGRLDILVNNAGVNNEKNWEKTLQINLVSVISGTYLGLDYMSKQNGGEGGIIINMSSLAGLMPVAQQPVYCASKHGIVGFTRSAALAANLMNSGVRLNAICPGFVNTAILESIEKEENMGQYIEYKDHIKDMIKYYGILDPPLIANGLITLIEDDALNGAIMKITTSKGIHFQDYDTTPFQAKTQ
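20 nM HPGD preincubated 15 min at room temperature with compound in 50 mM Tris-HCl pH 8, 0.01% Tween 20. Started with 1 mM NAD+ and 30 uM prostaglandin E2; NADH fluorescence (360/450 nm) read 5 times over 30-s intervals, last minus first.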
* marks the source's active call; other numbers are inactive results; ? = inconclusive; nt = no result given; ! = a repeat was not active; [ ] = dose if it differs, or a comment. Shown are actives, neighbours in structure and some others; about 10% of the full set was active somewhere. Unless noted, the call rests on the fitted dose curve; in most records, active means well fitted inhibition curve with a large enough effect (not every such curve was filed as active); inconclusive means small, poorly fitted or top-dose-only effect, or another doubt; inactive means no such curve, though single readings can be large or run the other way. Unless noted, on the % scale 0 is the no-effect control and ±100 the full control effect.

SMILES	PNC inhibitor	ALDH1A1 inh	12-hLO inh	Lamin A splicing	HPGD block
O=C(NCc1ccccc1)c1c(O)c2cccc3c2n(c1=O)CCC3	8	?	-24%	5%	-25%
O=C(CSc1nc2ccccc2n1Cc1cccc(F)c1)NCc1ccccc1	nt	nt	nt	2%[46 µM]	nt
COCC(=O)N1CCC2(CC1)CN(Cc1ccc(C#N)cc1)C2	nt	4%	2%	nt	-8%
COc1ccc(CNC(=O)C(=O)NCc2cccnc2)cc1	nt	0%	nt	5%[46 µM]	nt
CC1=C(C(N)=O)C(c2cccs2)n2nc(-c3cccc(C)c3)nc2N1 (stereo unspecified)	?	3%	-2%	10%	0%
Cn1nc(C(=O)NCc2ccco2)c2ccccc2c1=O	17	13µM*	-1%	?	-17%
COc1cccc(C(=O)Nc2ccccc2OCc2cc(=O)n3ccccc3n2)c1	nt	nt	nt	-2%[46 µM]	nt
O=C(/C=C/c1ccccc1Cl)N(Cc1ccc(Cl)cc1)C1CCS(=O)(=O)C1 (stereo unspecified)	-98*	-6%	-3%	-13%	-4%
Cc1c(Cl)cccc1NC(=O)CNc1ccccc1F	-17	10µM*	-2%	-7%	nt
O=C(CNC(=O)c1ccc(F)cc1)OCc1cc(=O)n2ccsc2n1	nt	nt	nt	-11%[46 µM]	nt
Cc1c(CCNC(=O)c2ccc(C(C)(C)C)cc2)sc2nc(-c3ccc(F)cc3)nn12	nt	nt	nt	6%[46 µM]	nt
C[N+]1(CCC[N+]2(C)C[C@H]3[C@H](C2)[C@H]2C=C[C@@H]3CC2)CCOCC1 (stereo partly specified)	nt	7%[13.5 µM]	0%[11.4 µM]	nt	3.2µM*
O=C(CCN1C(=O)C2C3C=CC(C3)C2C1=O)N1CCN(c2cccc(Cl)c2)CC1 (stereo unspecified)	13	7.9µM*	-2%	19%	-13%
COC1=C/C(=C/c2c(N)n3nc(-c4ccc(C)cc4)sc3nc2=O)C=CC1=O	nt	1.1µM*	nt	nt	nt
CCCCCCOc1ccc(C(=O)O)cc1C#N	?	16%	0%	9%	20µM*
Cc1cc(C(N)=O)c2cc(Br)ccc2n1	-89*	1%	5%	-5%	-8%
N#Cc1cc2c(nc1SCC(O)CS(=O)(=O)Cc1ccc(Cl)cc1)CCCC2 (stereo unspecified)	-10	?	-5%	?	-25%
CCN(CC)S(=O)(=O)c1cccc(C(=O)N2CC(O)CC2C(=O)O)c1 (stereo unspecified)	-107*	12%	2%	1%	-15%
N#Cc1ccccc1Cn1c(SCC(=O)Nc2ccc(F)cc2)nc2ccccc21	nt	nt	nt	1%[46 µM]	nt
CC1(C)OC(=O)C(=CNc2ccccc2)C(=O)O1	3	?	-1%	1%	-18%
O=C(O)Cn1cc(C(=S)N2CCOCC2)c2ccccc21	?	19µM*	0%	7%	18µM*
COc1ccc(CNc2ncnc3ccc(-c4ccccc4CN(C)C)cc23)c(OC)c1	nt	2%	8%	-5%	?
O=C(O)C1CCC[C@@H]2[C@@H]3CC(CN12)[C@@H]1CCCCN1C3 (stereo partly specified)	nt	3%	nt	nt	-3%
O=C(c1ccc([N+](=O)[O-])cc1)N1CCc2ccccc2C1	8	5%	-1%	5%	28µM*
Cc1ccc(CNC(=O)CSc2n[nH]c(-c3ccc(F)cc3)n2)cc1	nt	nt	nt	22%[46 µM]	nt
SMILES	PNC inhibitor	ALDH1A1 inh	12-hLO inh	Lamin A splicing	HPGD block
Clc1ccccc1OCc1nc(-c2ccncc2)no1	-17	14%	-1%	2%	-28%
CS(=O)(=O)c1ncc(CO)n1Cc1ccccc1	nt	4%	nt	nt	nt
C/C(=N\NC(=O)c1cccc(N/N=C(\C)c2cc(O)ccc2O)c1)c1cc(O)ccc1O	nt	7.9µM*	nt	13%[46 µM]	nt
Cc1cccc(NC(=S)N(CCN(C)C)Cc2cc3cccc(C)c3[nH]c2=O)c1	-100*	1%	-2%	-4%	-3%
O=C1OCCC1Sc1nnc(-c2cccs2)n1Cc1ccccc1 (stereo unspecified)	55	20µM*	-6%	7%	-10%
Cc1ccc(-c2nn(C)c(=O)c3ccccc23)cc1CO	2	11%	4%	-13%	32µM*
COc1ccccc1-c1cc(C(=O)Nc2cc(C)nn2-c2ccccc2)no1	-129*	-11%	2%	?	-18%
O=C(NC(=S)Nc1ccccn1)c1ccc([N+](=O)[O-])cc1	-85*	6%	2%	3%	4%
CCCCNC(=O)c1nn(-c2ccc(C)cc2)c(=O)n(C)c1=O	nt	nt	nt	5%[46 µM]	nt
CC(NC(=O)c1cc2c(s1)CCCC2)C(C)(C)C (stereo unspecified)	30	-4%	1%	7%	14µM*
Cc1cccc(-c2nnc(SCC3CNC(=O)O3)n2-c2ccc(Cl)cc2)c1 (stereo unspecified)	?	1.4µM*	-3%	1%	-18%
O=C(CC1SC(=Nc2ccccc2)N(Cc2ccccn2)C1=O)Nc1ccc(Br)cc1 (stereo unspecified)	?	7.1µM*	?	?	?
O=C(CN1C(=O)C2CC=CCC2C1=O)N1CCN(c2ccc([N+](=O)[O-])cc2)CC1 (stereo unspecified)	nt	25µM*	nt	nt	nt
Cc1ccc(S(=O)(=O)N(C)C)cc1NC(=O)c1ccncc1	nt	?	nt	5%[46 µM]	nt
Cc1ccccc1NC(=O)c1cc(N)ccc1N1CCCCC1	?	10µM*	2%	-2%	-7%
CCC(=O)NC(=S)NNC(=O)c1ccc(OC)cc1	?	40µM*	-26%	?	-29%
COC(=O)N1CCC[C@@]2(CCN(c3ncccn3)C2)C1	nt	-13%	0%	nt	-19%
Cc1cc(=O)c2ccccc2n1CC(=O)NCc1ccccc1	-96*	-1%	0%	?	-10%
O=C(NN1C(=O)c2ccc3c4c(ccc(c24)C1=O)CC3)c1ccc(Br)cc1	57	?	4%	3%	?
O=[N+]([O-])c1cccnc1NCCc1ccccc1	nt	0%	nt	nt	nt
CC1=N/C(=C\c2ccc(OC(C)C)cc2)C(=O)N1c1ccc(C(=O)O)cc1	-2	-8%	2%	3%	16µM*
O=C(c1cc(-c2ccccc2O)on1)N1CCc2ccccc2C1	?	?	-4%	?	?
CCCCCCCCOc1ccc(C(=O)O)cc1	nt	15%	1%	nt	-11%
CC(Oc1ccc(Cl)cc1Cl)C(=O)NC(=S)N1CCc2ccccc21 (stereo unspecified)	-27	18µM*	-13%	-26%	-22%
COc1ccc(CCN2C(=O)C3C4CC(C5C(C(N)=O)=NOC45)C3C2=O)cc1OC (stereo unspecified)	59	?	6%	4%	-9%
SMILES	PNC inhibitor	ALDH1A1 inh	12-hLO inh	Lamin A splicing	HPGD block
CCC(CC)C(=O)Nc1cccc(C(=O)Nc2nccs2)c1	-4	0%	-17%	6%	-12%
CCOc1ccc(C(=O)CC(=O)C(=O)NCCc2ccc(OC)c(OC)c2)cc1	-5	?	-7%	-16%	?
CCC(Oc1ccccc1)C(=O)NC1CCSC1=O (stereo unspecified)	nt	6.3µM*	nt	?	nt
COc1cc2nc(CN(C)CC(=O)Nc3ccc(N4CCOCC4)cc3)[nH]c(=O)c2cc1OC	-24	28µM*	-9%	9%	?
COCCN=C1Sc2nc3ccc(C)cc3cc2CN1Cc1ccco1	9	25µM*	-24%	1%	-20%
CCc1ccc(-n2nc(C)c3c(C(=O)Nc4ccc(Cl)cc4)cc(C)nc32)cc1	nt	nt	nt	9%[46 µM]	nt
